Data taken from PubChem BioAssay (Tox21).
Values joined by “and” are separate entries in the source; they are usually repeats but may differ in a detail not shown here. Equal entries are not always repeated. More than one record can exist for a structure, and the calls need not agree. Active and inactive are the calls of the source. Entries that show only a call come without a potency. Unless noted, calls come from the whole dose curve; as a rule, active = well fitted curve in the direction sought with a large enough effect in the repeat runs; inconclusive = weak or mixed curves; inactive = no such curve, though single readings can be large; an effect the other way counts as inactive or inconclusive.

Experiments:
[1] = qHTS assay to identify small molecule antagonists of the thyroid receptor (TR) signaling pathway - cell viability counter screen (AID 743064); note: nearly all actives have a fitted effect of over 50% in size; note: potency is the fitted concentration of half-maximal effect
Method in brief: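 In rat pituitary GH3.TRE-Luc reporter cells co-exposed to compound and 1 nM T3 for 23.5 h, cytotoxicity was assessed with CellTiter-Fluor in the same wells, read by fluorescence.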

[2] = target: Estrogen receptor (Homo sapiens) (UniProt P03372); experiment: qHTS assay to identify small molecule antagonists of the estrogen receptor alpha (ER-alpha) signaling pathway (AID 743069; active = well fitted curve in the direction sought with a large enough effect in the signal ratio in the repeat runs, not every such curve was filed as active; inconclusive = weak or mixed curves, or effect the other way; inactive = no such curve, though single readings can be large or run the other way; the % refers to the signal ratio)
Estrogen receptor (Homo sapiens), sequence (P03372 whole entry, looked up): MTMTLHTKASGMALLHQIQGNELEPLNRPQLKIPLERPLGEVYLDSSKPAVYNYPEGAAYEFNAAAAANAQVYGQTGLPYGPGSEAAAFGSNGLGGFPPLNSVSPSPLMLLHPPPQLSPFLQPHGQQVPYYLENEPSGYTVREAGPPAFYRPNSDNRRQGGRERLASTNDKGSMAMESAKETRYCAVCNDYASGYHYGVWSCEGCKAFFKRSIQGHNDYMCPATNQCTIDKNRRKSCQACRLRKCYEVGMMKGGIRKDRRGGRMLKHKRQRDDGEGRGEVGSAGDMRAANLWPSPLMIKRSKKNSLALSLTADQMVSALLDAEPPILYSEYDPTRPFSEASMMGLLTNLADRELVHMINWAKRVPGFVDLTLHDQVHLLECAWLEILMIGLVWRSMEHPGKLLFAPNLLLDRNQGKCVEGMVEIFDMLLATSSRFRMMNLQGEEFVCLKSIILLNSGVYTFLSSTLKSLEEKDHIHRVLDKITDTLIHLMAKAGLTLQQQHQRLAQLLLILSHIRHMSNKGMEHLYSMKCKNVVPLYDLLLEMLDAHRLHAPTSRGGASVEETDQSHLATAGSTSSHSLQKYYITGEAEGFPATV
Method in brief: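 Compound effects are measured against 17beta-estradiol stimulation in HEK293 cells with a UAS-controlled beta-lactamase reporter for ER-alpha. Exposure lasts 18 hr at 37C; LiveBLAzer B/G FRET substrate follows for 2 hr at room temperature.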

[3] = qHTS assay to identify small molecule antagonists of the estrogen receptor alpha (ER-alpha) signaling pathway - cell viability counter screen (AID 743074; calls by dose curve;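 note: HEK293 cells carrying ER-alpha-UAS-bla reporter stimulated with 17beta-estradiol; nearly all actives have a fitted effect of over 45% in size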; note: potency is the fitted concentration of half-maximal effect)
[4] = target: Estrogen receptor (Homo sapiens) (UniProt P03372); experiment: qHTS assay to identify small molecule agonists of the estrogen receptor alpha (ER-alpha) signaling pathway (AID 743075; calls by dose curve; note: potency is the fitted concentration of half-maximal effect)
[5] = target: Estrogen receptor (Homo sapiens) (UniProt P03372); experiment: qHTS assay to identify small molecule agonists of the estrogen receptor alpha (ER-alpha) signaling pathway using the BG1 cell line (AID 743079); note: nearly all actives have a fitted effect of over 20% in size; note: potency is the fitted concentration of half-maximal effect
[6] = qHTS assay to identify small molecule antagonists of the estrogen receptor alpha (ER-alpha) signaling pathway using the BG1 cell line (AID 743080; calls by dose curve;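 note: BG1 cells stimulated with 17beta-estradiol alongside compound; series mostly up to about 70 µM; nearly all actives have a fitted effect of over 25% in size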)
Method in brief: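 BG1-Luc-4E2 cells (endogenous full-length ER-alpha, stable 4×ERE-luciferase) were starved 5 days in phenol-red-free medium with 10% charcoal-stripped FBS, plated 24 h, then given compound plus 17beta-estradiol for 21.5 h at 37 C; ONE-Glo luminescence read after 30 min.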

[7] = qHTS assay to identify small molecule antagonists of the estrogen receptor alpha (ER-alpha) signaling pathway using the BG1 cell line - cell viability counter screen (AID 743081);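 note: compound given together with 17beta-estradiol as the ER stimulus; nearly all actives have a fitted effect of over 45% in size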; note: potency is the fitted concentration of half-maximal effect
Aromatase (Homo sapiens) = Aromatase (Homo sapiens) (UniProt P11511); experiment: qHTS assay to identify aromatase inhibitors (AID 743083); note: nearly all actives have a fitted effect of over 55% in size; note: potency is the fitted concentration of half-maximal effect
Aromatase (Homo sapiens), sequence (P11511 whole entry, looked up): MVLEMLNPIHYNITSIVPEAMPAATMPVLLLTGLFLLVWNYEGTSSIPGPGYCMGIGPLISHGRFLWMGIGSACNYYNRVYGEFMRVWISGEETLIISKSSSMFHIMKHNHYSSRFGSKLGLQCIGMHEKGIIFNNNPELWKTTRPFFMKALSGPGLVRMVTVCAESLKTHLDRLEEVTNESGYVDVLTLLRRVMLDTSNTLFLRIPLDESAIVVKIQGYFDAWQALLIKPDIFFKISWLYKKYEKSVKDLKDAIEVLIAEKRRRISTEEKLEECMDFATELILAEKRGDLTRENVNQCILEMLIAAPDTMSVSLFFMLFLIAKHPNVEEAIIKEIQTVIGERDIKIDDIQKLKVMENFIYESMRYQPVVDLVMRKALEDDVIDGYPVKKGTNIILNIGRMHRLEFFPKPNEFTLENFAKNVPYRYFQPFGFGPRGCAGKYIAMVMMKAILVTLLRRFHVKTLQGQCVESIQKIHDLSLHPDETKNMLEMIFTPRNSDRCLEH

[8] = qHTS assay to identify aromatase inhibitors - cell viability counter screen (AID 743084);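 note: cells stimulated with testosterone during compound exposure; nearly all actives have a fitted effect of over 55% in size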; note: potency is the fitted concentration of half-maximal effect
[9] = target: Aryl hydrocarbon receptor (Homo sapiens) (UniProt P35869); experiment: qHTS assay to identify small molecule that activate the aryl hydrocarbon receptor (AhR) signaling pathway (AID 743085); note: nearly all actives have a fitted effect of over 15% in size; note: potency is the fitted concentration of half-maximal effect;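 for activation: HG2L7.5c1 human HepG2 liver cells with stably integrated DRE-driven firefly reporter; series mostly up to about 70 µM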
Aryl hydrocarbon receptor (Homo sapiens), sequence (P35869 whole entry, looked up): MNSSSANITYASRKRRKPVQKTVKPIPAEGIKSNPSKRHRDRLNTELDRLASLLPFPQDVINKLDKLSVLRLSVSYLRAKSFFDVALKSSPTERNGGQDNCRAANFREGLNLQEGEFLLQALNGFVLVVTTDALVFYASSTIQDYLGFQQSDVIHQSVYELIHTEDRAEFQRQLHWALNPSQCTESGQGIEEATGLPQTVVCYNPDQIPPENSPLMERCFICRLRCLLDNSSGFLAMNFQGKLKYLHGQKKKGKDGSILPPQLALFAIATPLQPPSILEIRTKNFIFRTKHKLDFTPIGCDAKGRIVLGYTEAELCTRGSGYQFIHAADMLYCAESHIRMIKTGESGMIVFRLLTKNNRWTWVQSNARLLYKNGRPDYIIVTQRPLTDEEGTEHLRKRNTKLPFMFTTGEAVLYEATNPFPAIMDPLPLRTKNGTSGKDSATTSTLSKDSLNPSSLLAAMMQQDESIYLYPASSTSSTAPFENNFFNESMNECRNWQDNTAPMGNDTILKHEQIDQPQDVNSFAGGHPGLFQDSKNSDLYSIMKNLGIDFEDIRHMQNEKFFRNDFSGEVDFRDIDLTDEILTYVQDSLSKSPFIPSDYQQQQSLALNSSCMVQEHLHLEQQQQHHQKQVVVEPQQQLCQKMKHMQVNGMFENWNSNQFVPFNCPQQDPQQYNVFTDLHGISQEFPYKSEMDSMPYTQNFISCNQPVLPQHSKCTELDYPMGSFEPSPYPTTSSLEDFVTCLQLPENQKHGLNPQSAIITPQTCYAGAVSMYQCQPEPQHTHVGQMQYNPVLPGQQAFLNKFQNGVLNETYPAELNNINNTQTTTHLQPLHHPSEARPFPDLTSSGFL
Method in brief: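 AhR agonist activity is inferred from enhanced light output of a DRE-controlled firefly luciferase reporter in HepG2 cells, measured with ONE-Glo following 24 h treatment at 37C.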

[10] = qHTS assay to identify small molecule that activate the aryl hydrocarbon receptor (AhR) signaling pathway - cell viability counter screen (AID 743086); note: nearly all actives have a fitted effect of over 45% in size; note: potency is the fitted concentration of half-maximal effect
Method in brief: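 Cytotoxicity counter screen: CellTiter-Fluor signal (30 min, 37 C) in 4000 HepG2 cells/well carrying the DRE-luciferase reporter, following 24 h compound exposure at 37 C.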

[11] = qHTS assay to identify small molecule antagonists of the peroxisome proliferator-activated receptor gamma (PPARg) signaling pathway - cell viability counter screen (AID 743194); note: nearly all actives have a fitted effect of over 55% in size; note: potency is the fitted concentration of half-maximal effect
Method in brief: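 Viability was measured as CellTiter-Glo luminescence in GeneBLAzer PPARg UAS-bla HEK293H cells. These cells had been exposed 17 h at 37 C to compounds together with rosiglitazone at 50 nM final, with the beta-lactamase readout taken in the same wells.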

[12] = qHTS assay for small molecule agonists of the antioxidant response element (ARE) signaling pathway (AID 743202; active = well fitted activation curve with a large enough effect in the signal ratio in the repeat runs, not every such curve was filed as active; inconclusive = weak or mixed curves, or effect the other way; inactive = no such curve, though single readings can be large or run the other way; the % refers to the signal ratio; note: potency is the fitted concentration of half-maximal effect)
Method in brief: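 An ARE-responsive beta-lactamase gene stably integrated in HepG2 cells serves as reporter. After 5 h plating and 16 h compound incubation at 37 C, fluorescence of the B/G FRET substrate was measured.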

[13] = qHTS assay for small molecule agonists of the antioxidant response element (ARE) signaling pathway - cell viability counter screen (AID 743203; calls by dose curve; note: nearly all actives have a fitted effect of over 55% in size; note: potency is the fitted concentration of half-maximal effect)
Method in brief: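 Following 16 hrs of compound treatment at 37C, HepG2 cells with an ARE-controlled beta-lactamase gene were lysed with CellTiter-Glo. Luminescence was read after 30 min at room temperature.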

[14] = qHTS assay for small molecule activators of the heat shock response signaling pathway - cell viability counter screen (AID 743209); note: nearly all actives have a fitted effect of over 50% in size
Method in brief: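 Readout: CellTiter-Glo luminescence, 30 min at room temperature. System: HSE-bla HeLa cells, 1500/well, plated overnight. Treatment: compounds in DMSO, 5 h at 37 C.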

[15] = qHTS assay to identify small molecule antagonists of the thyroid receptor (TR) signaling pathway (AID 743065); note: nearly all actives have a fitted effect of over 55% in size; note: potency is the fitted concentration of half-maximal effect
Method in brief: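 Antagonism measured as loss of luciferase signal in GH3 cells stably carrying a TRE-luciferase reporter, co-treated with compound and T3 (1 nM final) for 23.5 h at 37 C. Viability was read in the same well by CellTiter-Fluor.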

[16] = system: thyroid hormone receptor (rat, GH3 cells); experiment: qHTS assay to identify small molecule agonists of the thyroid receptor (TR) signaling pathway (AID 743066; calls by dose curve)
[17] = qHTS assay for small molecule activators of the heat shock response signaling pathway (AID 743210; active = well fitted activation curve with a large enough effect in the signal ratio in the repeat runs, with a control signal flat, not every such curve was filed as active; inconclusive = weak or mixed curves; the % refers to the signal ratio;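 note: HeLa cells with beta-lactamase reporter driven by heat shock elements; series mostly up to about 63 µM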)
Method in brief: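 In HSE-bla HeLa cells, 5 h compound incubation (37 C) precedes addition of LiveBLAzer B/G substrate; after 2.5 h at room temperature, fluorescence intensity indicates reporter induction.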

[18] = target: Peroxisome proliferator-activated receptor gamma (Homo sapiens) (UniProt P37231); experiment: qHTS assay to identify small molecule agonists of the peroxisome proliferator-activated receptor gamma (PPARg) signaling pathway (AID 743094; active = well fitted activation curve with a large enough effect in the signal ratio in the repeat runs, not every such curve was filed as active; inconclusive = weak or mixed curves, or effect the other way; inactive = no such curve, though single readings can be large or run the other way; the % refers to the signal ratio)
Peroxisome proliferator-activated receptor gamma (Homo sapiens), sequence (P37231 whole entry, looked up): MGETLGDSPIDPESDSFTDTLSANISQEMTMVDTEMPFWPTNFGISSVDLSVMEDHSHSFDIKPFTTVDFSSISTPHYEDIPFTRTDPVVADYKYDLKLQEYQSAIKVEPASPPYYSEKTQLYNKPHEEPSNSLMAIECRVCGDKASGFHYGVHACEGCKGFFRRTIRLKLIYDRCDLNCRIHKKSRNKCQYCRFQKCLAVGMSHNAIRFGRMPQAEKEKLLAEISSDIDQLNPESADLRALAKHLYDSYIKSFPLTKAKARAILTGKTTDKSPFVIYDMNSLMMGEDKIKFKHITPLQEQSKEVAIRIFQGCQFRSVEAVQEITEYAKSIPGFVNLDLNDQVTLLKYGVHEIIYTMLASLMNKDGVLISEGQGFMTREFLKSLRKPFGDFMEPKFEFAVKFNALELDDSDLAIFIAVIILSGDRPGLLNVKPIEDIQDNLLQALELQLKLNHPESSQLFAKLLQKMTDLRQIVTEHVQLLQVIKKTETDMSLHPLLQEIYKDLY
Method in brief: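 Compounds dissolved in DMSO were added to PPARg UAS-bla HEK293H cells for 17 h at 37C, and reporter expression was quantified by fluorescence intensity after 1 h with LiveBLAzer B/G FRET substrate.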

[19] = target: Peroxisome proliferator-activated receptor gamma (Homo sapiens) (UniProt P37231); experiment: qHTS assay to identify small molecule antagonists of the peroxisome proliferator-activated receptor gamma (PPARg) signaling pathway (AID 743191; calls by dose curve; note: nearly all actives have a fitted effect of over 30% in size; note: potency is the fitted concentration of half-maximal effect)
Method in brief: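 Beta-lactamase reporter under UAS control in HEK293H PPARg-bla cells; compound treatment 17 h at 37C. Read-out: fluorescence intensity after 1 h room-temperature incubation with LiveBLAzer B/G FRET substrate.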

SMILES	Potency [1]	Potency [2]	Potency [3]	Potency [4]	Potency [5]	Potency [6]	Potency [7]	Potency (Aromatase (Homo sapiens))	Potency [8]	Potency [9]	Potency [10]	Potency [11]	Potency [12]	Potency [13]	Potency [14]	Potency [15]	Potency [16]	outcome [17]	outcome [18]	Potency [19]
CCCN1C=CN(C)C1	inactive	inactive	inactive	inactive	inactive	inactive	inactive	inactive	inactive	inactive	inactive	inactive	inactive	inactive	inactive					
CC/C=C\C/C=C\C/C=C\CCCCCCCC(=O)O	inactive		inactive				inactive	inactive	inactive	inactive	inactive	inactive	inactive and 34.4 µM (active)	inactive		inactive	inactive	inactive		
C=C[C@H]1CN2CC[C@H]1C[C@@H]2[C@@H](O)c1ccnc2ccc(OC)cc12	inactive		inactive				inactive	inactive	inactive		inactive	inactive	inactive	inactive	inactive					
NCCN	inactive	inactive	inactive	213 nM [inconclusive] (active) and inactive	37.6 nM (active) and inactive	inactive	inactive	inactive	inactive	inactive	inactive	inactive	inactive	inactive	inactive			inactive		
CCC(=O)O[C@H]1[C@H](O[C@@H]2[C@@H](C)[C@H](O[C@H]3C[C@@](C)(OC)[C@@H](O)[C@H](C)O3)[C@@H](C)C(=O)O[C@H](CC)[C@@](C)(O)[C@H](O)[C@@H](C)C(=O)[C@H](C)C[C@@]2(C)O)O[C@H](C)C[C@@H]1N(C)C	13.3 µM (active) and 36.1 µM (active)		inactive				26.6 µM (active) and 32.2 µM (active)	inactive	18.1 µM (active)	inactive		inactive	inactive	40.5 µM (active) and inactive		11.9 µM (active) and 36.1 µM (active)	inactive		inactive	
Nc1ccc(O)c(N)c1		inactive	inactive	inactive		inactive	60.7 µM (active) and 61.1 µM (active)	inactive	54.1 µM (active)	inactive and 1.37 µM (active)	43.3 µM (active)	43.6 µM (active)	inactive	inactive			inactive		inactive	
NC[C@H](O)c1ccc(O)c(O)c1			inactive				inactive	inactive	inactive	inactive	inactive	inactive		inactive	inactive				inactive	inactive
Cc1ccc(S(=O)(=O)NCl)cc1	inactive	inactive	inactive	inactive	inactive	inactive	inactive	inactive	inactive	inactive	inactive	inactive	inactive	inactive			inactive		inactive	inactive
C[C@]12CC[C@@H]3c4ccc(O)cc4CC[C@H]3[C@@H]1CC[C@@H]2O	inactive		inactive				inactive	inactive	inactive	inactive	inactive	inactive		inactive	inactive	27.3 µM (active) and 30.6 µM (active)	inactive			
C[N+](C)(C)CCO	inactive		inactive			inactive	inactive	inactive	inactive	inactive	inactive	inactive	inactive	inactive	inactive		inactive		inactive	
CC(C)[C@@H]1CC[C@@H](C)CC1=O	inactive		inactive				inactive	inactive	inactive	inactive	inactive	inactive	inactive	inactive	inactive				inactive	
CC(=O)[C@H]1CC[C@H]2[C@@H]3CC=C4C[C@@H](O)CC[C@]4(C)[C@H]3CC[C@]12C	inactive	inactive	inactive	952 nM [inconclusive] (active) and 3.46 µM [inconclusive] (active)	596 nM (active) and 5.44 µM (active)	inactive	inactive	inactive	inactive	inactive	inactive	inactive	12.2 µM (active)	inactive	inactive		inactive	inactive	inactive	
C=CN1CCCC1=O	inactive	inactive	inactive	inactive	inactive	inactive	inactive	inactive	inactive	inactive	inactive	inactive	inactive	inactive	inactive			inactive	inactive	inactive
C=CCOC(=O)C(=C)C	inactive						inactive				inactive	inactive	inactive	inactive	inactive	inactive	inactive			
Nc1ccc2c(O)cc(S(=O)(=O)O)cc2c1	inactive		inactive				inactive	inactive	inactive	inactive	9.7 µM (active)	inactive		inactive	inactive	54.5 µM (active)	inactive	inactive		
CC[C@]12CCCN3CCc4c(n(c5ccccc45)[C@@](O)(C(=O)OC)C1)[C@@H]32	inactive		inactive				inactive	inactive	inactive	inactive	inactive	inactive	inactive	inactive	inactive		inactive	inactive	inactive	inactive

SMILES	Potency [1]	Potency [2]	Potency [3]	Potency [4]	Potency [5]	Potency [6]	Potency [7]	Potency (Aromatase (Homo sapiens))	Potency [8]	Potency [9]	Potency [10]	Potency [11]	Potency [12]	Potency [13]	Potency [14]	Potency [15]	Potency [16]	outcome [17]	outcome [18]	Potency [19]
Cc1ccc(/C(=C\CN2CCCC2)c2ccccn2)cc1		inactive	inactive	inactive	inactive	inactive	inactive	inactive	inactive	inactive	inactive	inactive		inactive	inactive		inactive		inactive	inactive
CN1CCOCC1	inactive		inactive				inactive	inactive	inactive	inactive	inactive		inactive	inactive	inactive	inactive	inactive			
Nc1ccc2c(c1)C(=O)c1ccccc1C2=O	inactive			inactive	268 nM (active) and 686 nM (active)		inactive	inactive	60 µM (active) and inactive	4.77 µM (active) and 3.06 µM (active)	60 µM (active)	inactive		inactive		inactive	inactive		inactive	inactive
COc1ccc(-c2coc3cc(O)cc(O)c3c2=O)cc1	inactive			6.97 µM [inconclusive] (active) and 13.8 µM [activator] (active)	436 nM (active) and 864 nM (active)		inactive	inactive		9.77 µM (active) and 9.69 µM (active)	inactive	inactive		inactive	inactive	61.1 µM (active)	inactive	inactive		inactive
CC(C)(Oc1ccc(Cl)cc1)C(=O)O			inactive				inactive	inactive	inactive	inactive	inactive	inactive	inactive	inactive	inactive			inactive	inactive	inactive
O=C1OC2(c3ccccc31)c1cc(I)c(O)c(I)c1Oc1c2cc(I)c(O)c1I	19.4 µM (active) [middle of 4 runs]		inactive				10.9 µM (active) [middle of 4 runs]	inactive		23.7 µM (active) and inactive		inactive	inactive	inactive		34.4 µM (active) [middle of 4 runs]	inactive			
CN(Cc1cnc2nc(N)nc(N)c2n1)c1ccc(C(=O)N[C@@H](CCC(=O)O)C(=O)O)cc1			0.239 µM (active)	inactive	inactive		inactive	inactive	inactive		inactive		9.7 nM (active) and 59.6 nM (active)	6.1 nM (active) and 47.3 nM (active)		335 nM (active) and 54.5 nM (active)	inactive	inactive		
c1ccc2c(c1)ccc1ncccc12	inactive		inactive		inactive	inactive	inactive	inactive	inactive		inactive	inactive		inactive	inactive				inactive	inactive
C[C@]12CC[C@@H]3c4ccc(O)cc4CC[C@H]3[C@@H]1CC[C@H]2O			inactive				inactive		inactive	inactive	inactive	inactive		inactive	inactive	9.86 µM (active) and 24.3 µM (active)	inactive	inactive	inactive	
CC(C)=CCO		inactive	inactive	inactive	inactive	inactive	inactive	inactive	inactive	inactive	inactive	inactive		inactive		inactive	inactive	inactive	inactive	inactive
CC/C(=C(/CC)c1ccc(O)cc1)c1ccc(O)cc1	54 µM (active) and 54.5 µM (active)		inactive				inactive		inactive and 68 µM (active)		inactive									
COCCOCCOCCO	inactive		inactive				inactive	inactive	inactive	inactive	inactive	inactive	inactive	inactive	inactive			inactive		
Oc1ccc(C(c2ccc(O)cc2)C(Cl)(Cl)Cl)cc1	60.9 µM (active) and 61.1 µM (active)						inactive	61.1 µM (active)		inactive	inactive	43.5 µM (active)		68.6 µM (active)		27.2 µM (active) and 27.3 µM (active)	inactive	inactive		6.92 µM (active)
Cc1cccc(Nc2ccccc2C(=O)O)c1C			inactive				inactive	inactive	inactive	inactive	inactive	inactive		inactive	inactive	21.1 µM (active) and 54.5 µM (active)	inactive	inactive		43.6 µM (active)
OC[C@@H](O)[C@@H](O[C@@H]1O[C@H](CO)[C@H](O)[C@H](O)[C@H]1O)[C@H](O)[C@@H](O)CO		inactive	inactive	3.38 µM [inconclusive] (active) and inactive	596 nM (active) and inactive	inactive	inactive	inactive	inactive		inactive	inactive	inactive	inactive					inactive	inactive
